# Reference: PubChem BioAssay
# Values without a mark were called inactive. For some assays here: Entries with a potency or affinity are not part of this list. Calls of active or inactive are those of the source. Unless noted, how the calls were made is not given here.
# What was measured:
# [1] = antimalarial activity against Dd2 strain (AID 2302;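 active means growth inhibition above 50% at the single 2 µM test dose, taken to imply half-maximal potency below 2 µM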;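 further: 0% = DMSO untreated growth and 100% = chloroquine plus artemisinin killed control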); conditions: P. falciparum Dd2 in RBCs, LDH growth readout, 72 h; at 2 µM; stronger effect = higher value
# [2] = HepG2 cytotoxicity, primary screen, cytotoxicity control for P. falciparum antimalarial project, cell-based, ATP luminescence (AID 2303;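 active means inhibition above 50%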;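 further: 0% = DMSO wells and 100% = digitonin-killed cells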); conditions: HepG2 viability, 24-48 h, at 10 µM, stronger effect = higher value
# [3] = target: L-lactate dehydrogenase (Plasmodium falciparum (isolate CDC / Honduras)) (UniProt Q27743); experiment: PfLDH activity inhibition – cell lysate, 3D7 strain, counter-screen for P. falciparum growth inhibition project (AID 2304);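 further: 0% = vehicle and 100% = reference inhibitor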; conditions: P. falciparum 3D7 crude extract, LDH APAD/NBT absorbance; at 2 µM; stronger effect = higher value
# Chain of L-lactate dehydrogenase (Plasmodium falciparum (isolate CDC / Honduras)) (Q27743 whole entry, looked up): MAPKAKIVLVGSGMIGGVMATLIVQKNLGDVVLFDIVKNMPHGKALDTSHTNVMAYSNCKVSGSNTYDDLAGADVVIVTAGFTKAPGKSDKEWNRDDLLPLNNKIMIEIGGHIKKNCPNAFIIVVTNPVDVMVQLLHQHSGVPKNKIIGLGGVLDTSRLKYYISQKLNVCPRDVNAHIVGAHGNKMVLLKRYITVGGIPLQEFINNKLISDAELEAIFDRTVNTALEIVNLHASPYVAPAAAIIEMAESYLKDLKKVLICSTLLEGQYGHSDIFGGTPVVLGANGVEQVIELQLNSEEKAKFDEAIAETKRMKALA
# [4] = inhibition of 3D7 malaria parasite growth – strain 3D7 (AID 2306);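 further: 0% = DMSO wells and 100% = chloroquine plus artemisinin control wells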; conditions: P. falciparum 3D7 erythrocytic growth, LDH absorbance, 72 h; at 2 µM; stronger effect = higher value
# [5] = target: Calcium-dependent protein kinase 1 (Plasmodium falciparum (isolate 3D7)) (UniProt P62344); experiment: PfCDPK1 kinase inhibitors, biochemical, TCAMS library (AID 1159585; cut-off not given, nearly all actives have IC50 up to about 0.98 µM;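 further: inhibitors leave more ATP so luminescence rises with inhibition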); conditions: recombinant PfCDPK1, Kinase-Glo ATP depletion luminescence
# Chain of Calcium-dependent protein kinase 1 (Plasmodium falciparum (isolate 3D7)) (P62344 whole entry, looked up): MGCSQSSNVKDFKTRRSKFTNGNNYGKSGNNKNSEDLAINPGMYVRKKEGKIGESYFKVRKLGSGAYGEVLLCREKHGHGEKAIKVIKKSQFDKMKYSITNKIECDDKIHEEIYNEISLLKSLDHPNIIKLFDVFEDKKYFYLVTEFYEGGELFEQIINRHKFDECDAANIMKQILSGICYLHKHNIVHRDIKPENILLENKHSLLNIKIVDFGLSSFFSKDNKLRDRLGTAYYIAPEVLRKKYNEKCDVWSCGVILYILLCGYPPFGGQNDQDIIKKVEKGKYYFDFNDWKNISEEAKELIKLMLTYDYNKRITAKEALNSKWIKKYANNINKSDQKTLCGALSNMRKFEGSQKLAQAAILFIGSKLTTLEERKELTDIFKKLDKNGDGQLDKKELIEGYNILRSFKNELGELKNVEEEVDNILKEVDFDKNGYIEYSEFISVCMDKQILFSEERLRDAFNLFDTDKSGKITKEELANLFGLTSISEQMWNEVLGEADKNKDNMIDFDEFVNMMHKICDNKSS
# [6] = target: Plasmodium falciparum protein kinase 6 (PK6, PF3D7_1337100) (UniProt Q8IDW1); experiment: PfPK6 kinase inhibitors, biochemical, TCAMS library (AID 1159586); conditions: recombinant PfPK6, Kinase-Glo ATP depletion luminescence
# Chain of Plasmodium falciparum protein kinase 6 (PK6, PF3D7_1337100) (Q8IDW1 1-305): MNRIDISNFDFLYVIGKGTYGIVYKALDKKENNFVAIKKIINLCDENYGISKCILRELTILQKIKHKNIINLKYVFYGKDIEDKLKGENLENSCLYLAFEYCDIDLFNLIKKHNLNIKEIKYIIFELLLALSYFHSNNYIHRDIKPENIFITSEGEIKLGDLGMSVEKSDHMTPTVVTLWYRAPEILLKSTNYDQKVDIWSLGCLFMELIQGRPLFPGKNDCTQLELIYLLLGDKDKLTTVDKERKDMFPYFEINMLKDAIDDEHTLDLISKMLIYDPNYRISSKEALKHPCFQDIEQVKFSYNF
# [7] = target: Protein kinase 7 (PK7), Plasmodium falciparum 3D7 (PF3D7_0213400) (UniProt Q7YTF7); experiment: inhibition of Plasmodium PK7 catalytic activity – biochemical, TCAMS antimalarial set, Kinase-Glo luminescence (AID 1159587); conditions: recombinant PfPK7, Kinase-Glo ATP depletion luminescence
# Chain of Protein kinase 7 (PK7), Plasmodium falciparum 3D7 (PF3D7_0213400) (Q7YTF7 1-343): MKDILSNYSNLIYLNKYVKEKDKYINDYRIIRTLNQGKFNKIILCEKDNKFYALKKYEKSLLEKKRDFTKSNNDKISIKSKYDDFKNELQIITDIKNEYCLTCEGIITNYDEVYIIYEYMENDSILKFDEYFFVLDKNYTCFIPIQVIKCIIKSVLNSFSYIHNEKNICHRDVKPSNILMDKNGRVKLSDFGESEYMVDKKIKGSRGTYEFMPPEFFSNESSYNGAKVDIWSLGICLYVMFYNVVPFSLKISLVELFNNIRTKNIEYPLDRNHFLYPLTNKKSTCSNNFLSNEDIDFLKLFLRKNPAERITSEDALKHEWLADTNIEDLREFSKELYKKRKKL
# [8] = target: Calcium-dependent protein kinase 4 (Plasmodium falciparum (isolate 3D7)) (UniProt Q8IBS5); experiment: PfCDPK4 kinase inhibitors, biochemical, TCAMS library (AID 1159588; cut-off not given, nearly all actives have IC50 up to about 0.91 µM); conditions: recombinant PfCDPK4, Kinase-Glo ATP depletion luminescence
# Chain of Calcium-dependent protein kinase 4 (Plasmodium falciparum (isolate 3D7)) (Q8IBS5 whole entry, looked up): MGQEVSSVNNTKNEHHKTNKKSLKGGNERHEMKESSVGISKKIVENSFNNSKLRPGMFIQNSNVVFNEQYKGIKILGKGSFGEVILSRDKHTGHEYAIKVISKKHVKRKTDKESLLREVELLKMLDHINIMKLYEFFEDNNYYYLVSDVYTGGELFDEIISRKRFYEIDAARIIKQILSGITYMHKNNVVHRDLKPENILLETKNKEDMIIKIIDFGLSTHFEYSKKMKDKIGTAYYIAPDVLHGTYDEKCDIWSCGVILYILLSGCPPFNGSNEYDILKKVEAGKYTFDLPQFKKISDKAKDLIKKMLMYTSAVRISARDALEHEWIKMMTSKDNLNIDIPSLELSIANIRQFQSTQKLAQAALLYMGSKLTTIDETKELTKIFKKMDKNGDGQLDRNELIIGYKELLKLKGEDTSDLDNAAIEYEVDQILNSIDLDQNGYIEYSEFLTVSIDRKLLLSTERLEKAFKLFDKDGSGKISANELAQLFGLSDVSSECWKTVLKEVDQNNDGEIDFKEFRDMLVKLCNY
SMILES,growth inhibition [1],inhibition [2],inhibition [3] [%],growth inhibition [4],outcome [5],outcome [6],outcome [7],outcome [8]
CC(C)N1CCN(C(CN2CCN(CCCOc3cccc4ccccc34)CC2)c2ccc(F)cc2)CC1 (stereo not given),75% (active),54% (active),4,101% (active),inactive,inactive,inactive,inactive
Cc1cc(Nc2ccnc(-c3ccc(Cl)cc3)n2)ccn1,23%,6%,-4,94% (active),inactive,inactive,inactive,inactive
CCn1c(-c2ccccc2)cc2nnc3ccccc3c21,87% (active),34%,5,92% (active),inactive,inactive,inactive,inactive
CC(C)c1ccc(S(=O)(=O)N(c2ccc3c(c2)OCO3)C2CCN(Cc3ccccc3)C2)cc1 (stereo not given),92% (active),1%,0,100% (active),inactive,inactive,inactive,inactive
Cc1cc(CN2CCC(C(=O)Nc3ccc(-c4nc5ccccc5[nH]4)cc3)CC2)oc1C,9%,-7%,-4,95% (active),inactive,inactive,inactive,inactive
CCOc1ccc(-c2nonc2NC(=O)c2cccc(Cl)c2)cc1OCC,99% (active),-5%,-8,100% (active),inactive,inactive,inactive,inactive
Cc1ccc2[nH]c3c(NCCCN4CCOCC4)ncnc3c2c1,9%,-1%,-3,101% (active),inactive,inactive,inactive,inactive
CCCNCc1ccc(-c2ccc(CN(CCOC)C(=O)[C@H]3CCCO3)cc2)nc1,6%,1%,-3,98% (active),inactive,inactive,inactive,inactive
CC(=O)N[C@H](C(=O)Nc1ccc(-c2ccc(-c3nc4ccc(C(F)(F)F)cc4[nH]3)s2)cc1)C(C)C,61% (active),42%,2,88% (active),inactive,inactive,inactive,inactive
O=C(Nc1cccc(-c2ccc(-c3nc4ccc(C(F)(F)F)cc4[nH]3)s2)c1)c1cnc[nH]1,36%,55% (active),-3,89% (active),inactive,inactive,inactive,inactive
CCc1c[nH]c2c(N(c3ccccc3)S(C)(=O)=O)cc(C(=O)N[C@@H](Cc3ccccc3)[C@H](O)CNCc3cccc(C(F)(F)F)c3)cc12,98% (active),20%,1,93% (active),inactive,inactive,inactive,inactive
CC(C)(C)Nc1cc(C(=O)N[C@@H](Cc2ccccc2)[C@H](O)CNC2CCOCC2)cc(N2CCCCS2(=O)=O)c1,98% (active),-5%,-1,99% (active),inactive,inactive,inactive,inactive
NC(N)=Nc1nccc(NCc2ccccc2)n1,48%,95% (active),-1,88% (active),inactive,inactive,inactive,inactive
COc1ccc([C@@]23Oc4cc(OC)cc(OC)c4[C@]2(O)C2(CC3c3ccccc3)SCCCS2)cc1 (stereo not given in full),97% (active),39%,-10,96% (active),inactive,inactive,inactive,inactive
CCC(C(=O)Nc1ccccc1)n1nc(-c2ccc(C)c(S(=O)(=O)N3CCCCC3)c2)ccc1=O (stereo not given),67% (active),-2%,4,85% (active),inactive,inactive,inactive,inactive
Cc1ccc2nc(-c3ccc(C=CC(=O)NCc4ccc(Cl)c(Cl)c4)cc3)[nH]c2c1,18%,5%,-5,96% (active),inactive,inactive,inactive,inactive
COc1cc2c(cc1C(F)(F)F)N(C(=O)Nc1cc(F)cc(-c3cccnn3)c1)CC2,34%,21%,6,90% (active),inactive,inactive,inactive,inactive
COc1cccc(OC)c1C(=O)N1CCC2(CC1)C(=O)N(CC(=O)NC1CCCCC1)CN2c1ccccc1,91% (active),16%,5,92% (active),inactive,inactive,inactive,inactive
Cc1cccc2[nH]c(-c3cccc(-c4ccc(NC(=O)c5cnn6cccnc56)cc4)c3)nc12,73% (active),99% (active),-1,101% (active),inactive,inactive,inactive,inactive
Fc1ccc2nc(-c3cccc(-c4ccc(CNCCN5CCNCC5)cc4)c3)[nH]c2c1,-3%,9%,-2,90% (active),inactive,inactive,inactive,inactive

SMILES,growth inhibition [1],inhibition [2],inhibition [3] [%],growth inhibition [4],outcome [5],outcome [6],outcome [7],outcome [8]
O=C(NCCCCN1CCC(c2ccc3c(c2OCCN2CCCC2=O)CCCC3)CC1)c1ccc(-c2ccc(C(F)(F)F)cc2)cc1,1%,56% (active),1,88% (active),inactive,inactive,inactive,inactive
COc1cc2c(cc1S(=O)(=O)c1ccc(NC(=O)c3ccc4ccccc4c3)cc1)CCN(C)CC2,28%,2%,-4,99% (active),inactive,inactive,inactive,inactive
O=S(=O)(NCCN1CCCC1)c1ccc(-c2ccc(CNCc3ccccc3)cc2)s1,17%,34%,-5,94% (active),inactive,inactive,inactive,inactive
O=C(C1COc2ccccc2O1)N(CCCn1ccnc1)Cc1csc(-c2ccc(CNCc3ccccc3)cc2)n1 (stereo not given),18%,15%,-1,100% (active),inactive,inactive,inactive,inactive
Cn1cncc1C(=O)Nc1ccc(-c2cccc(-c3nc4ccc(C(F)(F)F)cc4[nH]3)c2)cc1,3%,34%,4,100% (active),inactive,inactive,inactive,inactive
CC(=O)Nc1cccc(C(=O)Nc2ccc(-c3cccc(-c4nc5c(C)cccc5[nH]4)c3)cc2)c1,50% (active),86% (active),-4,100% (active),inactive,inactive,inactive,inactive
Cc1cccc(CCCNC(=O)CN(c2cccc(C(F)(F)F)c2)S(=O)(=O)c2ccc(C(F)(F)F)cc2)c1,94% (active),9%,5,96% (active),inactive,inactive,inactive,inactive
CCC(NC(=O)c1ccccc1NC(=O)c1ccc(C)cc1)C(=O)OC (stereo not given),86% (active),-4%,3,95% (active),inactive,inactive,inactive,inactive
Cc1cc(N2CCCC2)nc(Nc2ccc(NC(=O)Cc3ccccc3)cc2)n1,72% (active),71% (active),-4,102% (active),inactive,inactive,inactive,inactive
COc1ccc2nccc(N3CCC(CCNCc4ccc5c(n4)NC(=O)CO5)CC3)c2n1,72% (active),19%,-7,101% (active),inactive,inactive,inactive,inactive
CC(CN1CCN(C)CC1)C(=O)Nc1ccc(-c2ccc(-c3nc4ccc(C(F)(F)F)cc4[nH]3)cc2)cc1 (stereo not given),100% (active),19%,-8,101% (active),inactive,inactive,inactive,inactive
COc1cccc(-c2ccc(C(=O)NC3CCN(Cc4ccc(N(C)C)cc4)CC3)s2)c1,20%,8%,-1,81% (active),inactive,inactive,inactive,inactive
CC(C(=O)Nc1ccc(Br)cc1Br)N1CCN(C(=O)c2ccco2)CC1 (stereo not given),84% (active),3%,-3,91% (active),inactive,inactive,inactive,inactive
c1cncc(CNc2ncc(-c3ccsc3)c(-c3nccs3)n2)c1,63% (active),-6%,2,81% (active),inactive,inactive,inactive,inactive
CCCCOc1ccc(C(O)C(CN2CCCCC2)c2ccccc2)cc1 (stereo not given),84% (active),7%,3,90% (active),inactive,inactive,inactive,inactive
C=CCc1c(C(=O)NCC23CC4CC(CC(C4)C2)C3)[nH]c2ccccc2c1=O,79% (active),40%,2,86% (active),inactive,inactive,inactive,inactive
CN(C)CCCOc1cccc(CCNCc2cccc(Oc3ccc(Cl)cc3)c2)c1,67% (active),72% (active),-3,93% (active),inactive,inactive,inactive,inactive
CN(C(=O)Cc1ccc(Cl)cc1)C1CCN(CCCCCNC(=O)/C=C/c2ccc(Cl)c(Cl)c2)CC1,16%,69% (active),-6,83% (active),inactive,inactive,inactive,inactive
O=C(Nc1nc2cc(S(=O)(=O)NCCc3ccc(F)cc3)ccc2n1CCCn1ccnc1)c1ccc(Cl)cc1,55% (active),18%,3,100% (active),inactive,inactive,inactive,inactive
O=C(c1cccc(-c2noc(C(F)(F)F)n2)c1)N1CCN(c2nsc3ccccc23)CC1,81% (active),18%,-2,90% (active),inactive,inactive,inactive,inactive
